From PubChem BioAssay
Values without a mark were called inactive. Calls of active or inactive are those of the source. Unless noted, no stated cut-off is given here; in the data, active means inhibition above about 28%; inactive means the rest.

Legend:
[1] = StAR promoter reporter inhibitors, counter-screen for LRH-1 inverse agonist project, cell-based, luminescence, high throughput (AID 651611); conditions: StAR promoter luciferase reporter counterscreen, at 3.6 µM, hits give high values
[2] = target: Nuclear receptor subfamily 5 group A member 2 (Homo sapiens) (UniProt O00482); assay: NR5A2 activity suppression in reporter cells – cell-based, luminescence, confirmation (AID 651613; in the data active means inhibition above about 42%;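 further: HEK293T cells co-transfected with LRH-1 and StAR promoter luciferase reporter; 0% = vehicle wells and 100% = parental cells lacking receptor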); conditions: cell-based LRH-1 luciferase reporter, inverse agonism; at 3.6 µM; hits give high values
[3] = target: Steroidogenic factor 1 (Homo sapiens) (UniProt Q13285); assay: inverse agonism at SF1 nuclear receptor – cell-based, luminescence, high throughput, counter-screen for LRH-1 inverse agonist project (AID 651614; in the data active means inhibition above about 44%;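 further: cells cotransfected with StAR promoter reporter and SF1 expression vector; 0% = vehicle on cells with receptor and 100% = vehicle on cells lacking receptor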); conditions: cell-based SF1 luciferase reporter, at 3.6 µM, hits give high values
[4] = compounds suppressing VP16-driven luciferase signal – cell-based, luminescence, high throughput, counter-screen for LRH-1 inverse agonist project (AID 651615; in the data active means inhibition above about 33%); conditions: Gal4-VP16 luciferase reporter cells, at 3.6 µM, hits give high values

Sequence of Steroidogenic factor 1 (Homo sapiens) (Q13285 whole entry, looked up, the tested form may be a part): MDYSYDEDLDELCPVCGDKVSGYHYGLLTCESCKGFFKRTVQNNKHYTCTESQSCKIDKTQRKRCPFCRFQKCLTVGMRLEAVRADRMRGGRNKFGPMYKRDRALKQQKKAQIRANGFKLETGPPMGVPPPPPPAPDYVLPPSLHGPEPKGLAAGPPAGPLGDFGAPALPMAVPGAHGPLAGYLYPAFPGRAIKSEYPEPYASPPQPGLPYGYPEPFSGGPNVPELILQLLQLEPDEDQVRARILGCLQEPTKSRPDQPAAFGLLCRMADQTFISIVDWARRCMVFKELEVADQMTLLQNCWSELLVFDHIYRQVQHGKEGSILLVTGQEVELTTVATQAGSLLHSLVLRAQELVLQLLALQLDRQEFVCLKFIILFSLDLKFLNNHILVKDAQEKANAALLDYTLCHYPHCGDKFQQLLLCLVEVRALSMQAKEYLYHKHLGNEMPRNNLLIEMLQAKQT
Sequence of Nuclear receptor subfamily 5 group A member 2 (Homo sapiens) (O00482 whole entry, looked up): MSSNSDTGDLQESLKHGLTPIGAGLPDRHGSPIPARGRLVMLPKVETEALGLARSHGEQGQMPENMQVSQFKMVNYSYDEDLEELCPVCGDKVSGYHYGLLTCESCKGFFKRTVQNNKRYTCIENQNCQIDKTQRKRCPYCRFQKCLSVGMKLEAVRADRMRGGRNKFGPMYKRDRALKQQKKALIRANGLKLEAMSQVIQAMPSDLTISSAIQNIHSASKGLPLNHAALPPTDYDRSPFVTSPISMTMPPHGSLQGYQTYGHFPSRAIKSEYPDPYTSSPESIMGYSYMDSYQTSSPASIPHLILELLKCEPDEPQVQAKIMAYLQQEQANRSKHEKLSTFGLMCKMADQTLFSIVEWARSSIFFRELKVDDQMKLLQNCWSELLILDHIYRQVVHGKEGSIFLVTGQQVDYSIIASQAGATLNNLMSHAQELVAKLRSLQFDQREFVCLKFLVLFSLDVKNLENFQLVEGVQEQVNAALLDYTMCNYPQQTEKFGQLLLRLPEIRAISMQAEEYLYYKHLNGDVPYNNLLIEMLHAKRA

Row | Structure (SMILES) | inhibition [1] | inhibition [2] | inhibition [3] | inhibition [4]
1 | COc1cc2c3c(cccc3c1)C(=O)N(CCN1CCCC1)C2=O | 12.7% | 72.8% (active) | 49.7% (active) | 70.9% (active)
2 | Cc1cc(=O)oc2cc(O)cc(OCc3ccccc3)c12 | 26% | 51.7% (active) | 45.2% (active) | -8.41%
3 | Cc1cc(C)c2nc(-c3cccnc3)cc(C(=O)NC(C)c3cnn(C)c3C)c2c1 (stereo unspecified) | 10.3% | 57.6% (active) | 50.9% (active) | -13.5%
4 | COc1ccc(-n2c(SCC(=O)NCc3ccco3)nc3sc4c(c3c2=O)CCN(C)C4)cc1 | -6.62% | -2.89% | 11% | -5.24%
5 | COc1cc(-c2noc(C)c2-c2ccc(N(C)C)nc2)cc(OC)c1OC | 58.7% (active) | 53% (active) | 63.2% (active) | -0.05%
6 | O=C(NCC1CCCO1)c1ccc(NC(=O)c2cccc([N+](=O)[O-])c2)cc1 (stereo unspecified) | 3.83% | 56.2% (active) | 54% (active) | -2.03%
7 | CCCN(CC(=O)Nc1ccc(C(N)=O)cc1)CC(=O)Nc1ccccc1C | 15.3% | 55.4% (active) | 53.9% (active) | 6.63%
8 | Cc1cc(C)c2c(NC(=O)CCl)nn(C)c2n1 | 46.8% (active) | 64.2% (active) | 68.7% (active) | -39.7%
9 | COc1cc(-c2cc(C(=O)NCc3ccc(S(N)(=O)=O)cc3)c3ccccc3n2)cc(OC)c1OC | 27.1% | 20.3% | 23.5% | -26.4%
